# Compound activity from PubChem BioAssay.
# Rows were chosen to be rich in hits. Some 9.2% of all compounds tested hit in one or more screens of this group.
# SMN2 splice up: enhancers of SMN2 splice variant expression | HEK293 SMN2-luciferase splicing reporter, luminescence, 30-36 h | Potency, µM (series often up to 46.1 µM), inactives show at the top dose activity change, positive = activation, actives largely listed as activators | actives 2.8% (n = 210,000) | AID 1458; also: % of control where 0% means no effect; nearly all actives have a fitted effect of over 55% in size
#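 HEK293 cells carry an SMN2 minigene-luciferase reporter in which exon 7 inclusion puts luciferase in frame. Cells were seeded at 2000 cells/well, attached for 10-12 hours, then exposed to compounds for 30-36 hours at 37C before ONE-Glo luminescence.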
# NPC1 prom act: activates the NPC1 promoter | Huh7 NPC1 promoter luciferase reporter, 24 h | actives 2.4% (n = 320,000) | Potency, µM (highest dose often 9.22 µM), for inactives: at the top dose activation, actives largely listed as activators | AID 485313; also: % of control where 0% means no effect; nearly all actives have a fitted effect of over 60% in size
#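 NPC1 promoter–luciferase Huh7 cells; 24 h compound; luminescence.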
# ELG1 repair inh: ELG1-dependent DNA repair inhibition; HEK293T ELG1-luciferase reporter, luminescence, 16 h; DNA damage induced by 5-fluorouridine; Potency, µM (doses to about 46.1 µM), without a hit: top-dose activity change, negative = inhibition, most hits filed as inhibitors; actives 2.3% (n = 330,000); AID 504467; also: % is scaled to controls: 0 for no effect and ±100 for the full control effect; nearly all actives have a fitted effect of over 55% in size
#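 Luminescence from the luciferase reporter, measured 30 min after ONE-Glo reagent at room temperature, was the read-out. Beforehand, 2,000 cells per well were exposed for 16 hr at 37 °C to 5-fluorouridine together with compound or vehicle.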
# ELG1 genotoxic: inducers of genotoxicity in HEK293T ELG1-luciferase cells | HEK293T ELG1-luciferase reporter, luminescence, 16 h | Potency, µM (series often up to 46 µM), without a hit: top-dose activity change, positive = activation, actives largely listed as activators | actives 1.3% (n = 330,000) | AID 504466; also: % of control where 0% means no effect; nearly all actives have a fitted effect of over 60% in size
#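 Luminescence read-out: rising ELG1-luciferase signal, reflecting elevated ELG1 protein under genetic stress, flags genotoxic compounds. Cells were treated for 16 hr at 37 °C before ONE-Glo detection.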
# Rab9 prom act: activates the Rab9 promoter; Potency, µM (highest dose often 9.22 µM), inactives show at the top dose activation, negative = inhibition, hits mostly activators; Huh7 Rab9 promoter-luciferase reporter, luminescence, 24 h; actives 2.8% (n = 320,000); also: % of control where 0% means no effect; nearly all actives have a fitted effect of over 60% in size
#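 Steps: seed 1500 Huh7 Rab9-luc cells per well, rest 2 h at 37 °C; add compound in DMSO; incubate 24 h; add luciferase reagent, 10 min ambient; read luminescence.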
# FLuc counter: firefly luciferase modulation, counter-screen for miR-21 project. P08659. purified FLuc, Km substrates, luminescence inhibition. Potency, µM (doses to about 57.5 µM), for the others: top-dose activity change, negative = inhibition, actives largely listed as inhibitors. AID 588342. actives 6.9% (n = 360,000);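 also: plate controls were vehicle for no effect and reference inhibitor for full effect; nearly all actives have a fitted effect of over 55% in size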
# Target sequence (P08659 whole entry, looked up): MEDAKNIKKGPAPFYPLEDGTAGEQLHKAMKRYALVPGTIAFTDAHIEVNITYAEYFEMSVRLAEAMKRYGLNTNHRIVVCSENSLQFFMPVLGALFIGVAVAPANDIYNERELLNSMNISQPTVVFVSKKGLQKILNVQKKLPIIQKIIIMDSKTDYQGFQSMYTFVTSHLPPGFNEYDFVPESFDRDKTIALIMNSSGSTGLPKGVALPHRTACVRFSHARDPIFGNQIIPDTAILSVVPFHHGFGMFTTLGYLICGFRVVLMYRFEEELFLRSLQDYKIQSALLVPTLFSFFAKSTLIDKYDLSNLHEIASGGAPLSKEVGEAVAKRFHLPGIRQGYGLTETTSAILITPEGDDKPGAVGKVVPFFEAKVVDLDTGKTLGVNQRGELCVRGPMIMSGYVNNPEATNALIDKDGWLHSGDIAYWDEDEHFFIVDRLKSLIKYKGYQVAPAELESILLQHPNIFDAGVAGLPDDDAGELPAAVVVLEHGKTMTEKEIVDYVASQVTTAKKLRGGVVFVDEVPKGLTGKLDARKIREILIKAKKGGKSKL
#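 Purified P. pyralis luciferase, 10 nM final, with Km-level 10 uM D-luciferin and 10 uM ATP in 50 mM Tris acetate pH 7.5, 10 mM Mg acetate, 0.01% Tween-20, 0.05% BSA; 6-point qHTS titration about 60 µM downward; luminescence read.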
# Numbers without * were called inactive; ? = inconclusive; . = not tested or not shown; [ ] = remark or other dose. Calls follow the shape of the dose curve; as a rule, active = well fitted curve in the direction sought with a large enough effect; inconclusive = small, poorly fitted or top-dose-only effect, or another doubt; inactive = no such curve, though single readings can be large; an effect the other way counts as inactive or inconclusive. Potency is read from the fitted curve at half-maximal effect.
SMILES,SMN2 splice up,NPC1 prom act,ELG1 repair inh,ELG1 genotoxic,Rab9 prom act,FLuc counter
Cc1c(NC(=O)c2cccs2)cccc1C(=O)O,10%,?,?,12%,?,15µM*
CCOc1ccc(N(CC)S(=O)(=O)N2CCCC(C(=O)Nc3cc(Cl)ccc3C)C2)cc1 (stereo not given),.,.,.,.,.,-10%
CC(C)(C)c1ccc(-c2noc(CCC(=O)NCC3CCCO3)n2)cc1 (stereo not given),-58%,-15%,?,14%,-20%,1.9µM*
COc1cc(/C=C2\CC/C(=C\c3cc(OC)c(O)c(OC)c3)C2=O)cc(OC)c1O,-65%,-16%,7.3µM*,-9%,-28%,?
COc1cccc(C(=O)c2sc(Nc3ccc(C)cc3C)c(S(=O)(=O)c3ccccc3)c2N)c1,-6%,.,.,.,.,-1%
COc1ccc(C(=O)c2cn(Cc3cccc(C)c3)c3cc4c(cc3c2=O)OCCO4)cc1OC,-3%,.,.,.,.,1%
Cc1cc(NC(=O)CN(C)S(=O)(=O)c2ccc3c(c2)CCC(=O)N3)ccc1Br,-43%,.,.,.,.,?
Cn1cccc1C(=O)NCCc1ccc(Cl)cc1,.,2.8µM*,?,?,2.5µM*,15µM*
NC(C(=O)O)C(O)C(=O)O (stereo not given),0%,.,.,.,.,.
C/C=C\C(=O)Nc1cccc(C2=NOC3(C2)C[C@@H](C(N)=O)N(C(=O)c2ccccc2)C3)c1 (stereo not given in full),.,-2%,10%,0%,-11%,4%
CC(=O)NC1C(OC(=O)/C=C/c2ccccc2)OC(COC(C)=O)C(OC(C)=O)C1OC(C)=O (stereo not given),.,2%,?,0%,-2%,-1%
CN1Cc2sc(NC(=S)NC(=O)c3ccccc3)c(C#N)c2CC1(C)C,.,8%,?,?,9%,13µM*
O=C(NC1CCCCC1)c1ccc(CSc2nc3cccnc3n2Cc2ccc(F)cc2)cc1,.,.,.,.,.,-14%
O=C(NC(=S)Nc1ccc(N2CCN(C(=O)c3ccccc3)CC2)cc1)c1cccs1,-51%,-13%,13µM*,-19%,-14%,1%
Cc1ccc(C)c(NC(=O)Cn2ncc3c(C)n(Cc4ccc(F)cc4)c(C)c3c2=O)c1,5%,.,.,.,.,2%
O=C(Cc1nc2ccccc2[nH]1)c1cccc([N+](=O)[O-])c1,.,?,4.1µM*,-6%,6%,24µM*
COc1cc(NC(=O)c2nn(C)c3c2COc2ccccc2-3)cc(OC)c1OC,.,.,.,.,.,0%
CCN(CC)c1ccc(/C=N/Nc2nc3ccccc3[nH]2)c(O)c1,-73%,-30%,?,?,-28%,7.6µM*
CC1CCN(C(=O)COC(=O)c2ccc(Br)o2)CC1,-3%,3%,?,?,4%,24µM*
Cc1ccc(-c2cc(C(=O)N3CCOCC3)c3ccccc3n2)o1,.,.,?,8%,.,.
Cc1cc(C(=O)COc2ccc(Cl)cc2Br)c(C)n1C,7%,28%,0%,10%,?,21µM*
NC(C(=O)O)(c1ccc(P(=O)(O)O)cc1)C1CC1 (stereo not given),7%,.,.,.,.,.
CCN(C(=O)Cn1c(=O)oc2cc(S(=O)(=O)N3CCCCCC3)ccc21)c1cccc(C)c1,-8%,.,.,.,.,-3%
O=Cc1ccc(C(=O)OCC(=O)NC(=O)Nc2ccccc2F)cc1,.,.,11%,3%,.,.
CCOC(=O)c1cnn(-c2nc(-c3ccc(C)cc3)cs2)c1C(F)(F)F,4%,2%,0%,1%,-5%,-15%
SMILES,SMN2 splice up,NPC1 prom act,ELG1 repair inh,ELG1 genotoxic,Rab9 prom act,FLuc counter
CC(=O)c1c(C)[nH]c(C(=O)Nc2ccc(Cl)cc2F)c1C,.,1.8µM*,?,?,2.8µM*,9.5µM*
C=CCn1c(SCC(=O)Nc2ccc(N3CCOCC3)cc2)nnc1-c1ccncc1,.,8%,24%,1%,9%,?
Cc1csc(=NC(=O)c2ccccc2)n1C,11µM*,3.2µM*,?,21µM*,2.5µM*,13µM*
O=C(Nc1ccccc1)OCCOc1ccccc1,?,4µM*,?,12µM*,0.89µM*,11µM*
CCN(CC(=O)Nc1ccc(C(C)=O)cc1)CC(=O)Nc1ccccc1C(F)(F)F,.,-3%,-13%,0%,-7%,-2%
O=C(Nc1ccccc1Cl)N1CCCN(c2nc(-c3ccccc3)ns2)CC1,.,-5%,?,-6%,-15%,2%
Cc1cccc(N2CCN(C(=O)Cc3ccc(-n4c(=O)[nH]c5ccsc5c4=O)cc3)CC2)c1C,-20%,0%,18µM*,-9%,-1%,-8%
O=C(Nc1cccc([N+](=O)[O-])c1)ONC1=NCCCCC1,.,0%,7%,-1%,-3%,15µM*
Cc1ccc(N(Cc2cccs2)C(=O)c2ccccc2[N+](=O)[O-])cc1,.,.,.,.,.,-19%
COc1cc(/C=N/NC(=O)CSc2cc(C)c(Br)cc2C)ccc1O,-3%,2%,16µM*,-13%,-2%,-10%
O=C(NCc1ccco1)c1cccc2c1C(=O)c1ccc(N3CCCC3)cc1S2(=O)=O,.,.,13µM*,-5%,.,.
COc1ccc(/C=C2\SC(=S)N(CCC(=O)N3CCOCC3)C2=O)cc1,.,-1%,1%,-1%,-15%,?
O=Nc1ccc(O)c2ncccc12,.,-32%,?,?,-37%,-8%
COc1cc(/C=C/c2noc(-c3ccccc3O)n2)cc(OC)c1OC,13%,22%,?,10%,27%,0%
O=C(CSc1nc2ccsc2c(=O)n1NC(=O)c1ccccc1)Nc1nccs1,20µM*,12%,?,7%,25%,-7%
O=C(Nc1ccc(NC(=O)C2CC2)cn1)c1ccccc1,.,0.32µM*,?,?,0.35µM*,2.7µM*
COc1cc(NC(=O)c2ccc(Br)o2)c(C(=O)O)cc1OC,18%,-1%,9%,2%,-1%,21µM*
O=C(c1ccco1)N1CCC2(CC1)CCN(c1cccc(-c3ccccc3)c1)CC2,-40%,.,.,.,.,.
CCOc1cc(-c2cc(-c3ccc(C)cc3)nc(N)c2C#N)ccc1O,?,-2%,16µM*,-5%,-7%,-16%
COCCNc1cc(C)nc2cc(-c3ccc(C)cc3)nn12,-2%,?,13%,?,?,6µM*
Cc1ccc(-c2csc(Nc3ccccn3)n2)cc1,.,0.71µM*,?,0.82µM*,1µM*,0.6µM*
Cc1cc(=O)n2[nH]c(-c3ccc(F)cc3)cc2n1,25%,?,?,?,?,17µM*
O=C(Nc1cccnc1)c1noc2c1CCCC2,28%,?,?,?,?,?
CNC(=O)c1c(NC(=O)C2=COCCO2)sc(C)c1C,.,1%,1%,-7%,0%,-1%
Cn1cccc1CNC(=O)Nc1ccc(Cl)c(Cl)c1,?,4µM*,?,?,3.2µM*,8.5µM*
